Measurements taken from PubChem BioAssay (NCATS).
Inconclusive results are not listed. Active and inactive are the calls of the source.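 The calls were made as follows, unless noted: active = compounds whose dose series gives a full or clear partial fitted curve of increased nuclear translocation; inconclusive = weak partial curve or effect only at the top dose; inactive = no dose-dependent translocation response.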

Test system: not listed separately
Assay: Stat Signaling Pathway (AID 446; active = well fitted curve in either direction with a large enough effect, not every such curve was filed as active;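 also: ME-180 cervical cancer cells given 40 pM IL-6 alongside compound; SIE-controlled beta-lactamase reporter measured as 460/530 nm FRET emission ratio; % is scaled to controls: 0 for no effect and ±100 for the full control effect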)
Details: ME-180 (cervical carcinoma) SIE beta-lactamase reporter, IL-6 stimulated, 5 h; at 17.2 µM (top of the series) unless noted
Procedure, shortened: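 Overnight-plated ME-180 cells bearing a STAT Inducible Element beta-lactamase reporter; 5 h co-exposure to compound and 40 pM IL-6; values normalized to 300 pM IL-6 and 125 nM JAK inhibitor controls.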

activity, negative = inhibition, inactive:
Cc1[nH]nc2c1C(CCc1ccccc1)C(C#N)=C(N)O2 (stereo not drawn) -1.82%, COc1ccc(-c2onc(C)c2-c2ccccc2)c(O)c1 -25.2%, CCOC(=O)C1=C(C(C)=O)C(c2cccnc2)C(C#N)=C(N)O1 (stereo not drawn) -12.3%, CCOC(=O)NC(O)C(=O)c1cccs1 (stereo not drawn) 3.85%, CCOc1nc(-c2ccncc2)nc2ccccc12 -6.2%, CCC(C)Nc1nc(OC)nc(N(C)C#N)n1 (stereo not drawn) -0.957%, CC(=O)Nc1ccc(NCC(O)COc2ccccc2)cc1 (stereo not drawn) 3.96%, COC(=O)CSc1nc(N)c2c3c(sc2n1)CCCC3 29.8%, COCCCn1c2nc3ccccc3nc2c2c(=O)n(CC3CCCO3)cnc21 (stereo not drawn) -0.209%, CN(C)CCNC(=O)C12CC3(C)CC(C)(CC(C)(C3)C1)C2 8.6%, COc1ccc(/C(O)=C2/C(=O)C(=O)N(CCN(C)C)C2c2ccccn2)cc1OC (stereo not drawn) -3.63%, C[n+]1cccc(CNC(=O)/C=N/O)c1 7.83%, O=C(CN1C(=O)c2ccccc2C1=O)NCc1ccncc1 5.8%, O=C1NC(c2cccs2)Nc2ccccc21 (stereo not drawn) -4.53%, O=S(=O)(O)c1nc2ccccc2n1Cc1ccc(Cl)cc1Cl -9%, COc1cccc(NC(=O)c2cc(C(=O)Nc3cccc(OC)c3)n(C)n2)c1 -3.92%, CCOC(=O)c1[nH]c2ccccc2c1NC(=O)CN(C)C 1.63%, Cc1nn(C)cc1CNC(=O)c1ccc(Br)o1 6.82%, CCOC(=O)c1c(C(C#N)C#N)cc(C)nc1C 1.48%, CC1(C)CC(=O)C2=C(C1)N(CC1CCCO1)C(=O)C2(O)C(F)(F)F (stereo not drawn) 5.45%, CCCCOc1ccc(C2CC(=O)N(C)C2=O)cc1 (stereo not drawn) 4.12%, Cc1ccc(S(=O)(=O)N(CC(O)CN2CCOCC2)c2cc(Cl)ccc2Cl)cc1 (stereo not drawn) -1.96%, c1ccc2c(c1)nc(CN1CCOCC1)n1c3ccccc3nc21 14.3%

Molecular target: Glucocorticoid receptor (Homo sapiens) (UniProt P04150)
Sequence (P04150 whole entry, looked up): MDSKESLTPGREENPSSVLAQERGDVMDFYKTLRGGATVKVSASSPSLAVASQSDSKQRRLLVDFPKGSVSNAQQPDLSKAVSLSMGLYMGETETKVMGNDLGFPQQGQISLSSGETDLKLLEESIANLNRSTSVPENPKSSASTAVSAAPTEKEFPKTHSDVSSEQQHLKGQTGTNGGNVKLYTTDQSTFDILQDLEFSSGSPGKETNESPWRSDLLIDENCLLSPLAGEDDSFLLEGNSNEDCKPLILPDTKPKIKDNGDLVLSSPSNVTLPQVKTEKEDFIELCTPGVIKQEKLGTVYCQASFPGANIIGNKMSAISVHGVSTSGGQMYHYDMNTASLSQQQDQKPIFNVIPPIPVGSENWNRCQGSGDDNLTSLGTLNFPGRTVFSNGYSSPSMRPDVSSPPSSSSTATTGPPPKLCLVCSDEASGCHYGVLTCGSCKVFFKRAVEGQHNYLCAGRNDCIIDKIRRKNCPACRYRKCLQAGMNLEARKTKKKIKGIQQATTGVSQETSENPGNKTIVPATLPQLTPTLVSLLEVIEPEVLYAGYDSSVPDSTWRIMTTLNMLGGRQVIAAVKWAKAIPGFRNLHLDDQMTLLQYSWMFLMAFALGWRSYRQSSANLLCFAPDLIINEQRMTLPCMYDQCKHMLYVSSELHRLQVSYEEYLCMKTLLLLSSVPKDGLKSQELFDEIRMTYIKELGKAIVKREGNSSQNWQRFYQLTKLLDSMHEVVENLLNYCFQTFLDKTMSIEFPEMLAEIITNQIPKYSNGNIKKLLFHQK
Assay: GR-GFP Redistribution (AID 450); also: potency is read from the fitted curve at half-maximal effect
Details: U2OS GR-GFP nuclear translocation, laser cytometry, 2 h; series mostly up to 20.6 µM

Potency, inactive:
Cc1cc(OCC(=O)Nn2cnnc2)ccc1Br > 20.6 µM, COc1ccc(NCc2cc3ccccc3[nH]c2=O)cc1 > 20.6 µM, O=C(Nc1ccccn1)c1ccc(=O)[nH]n1 > 20.6 µM, COn1c(=S)[nH]c2ccccc2c1=O > 20.6 µM, Cc1c2c([n+]3n1CCC3)CC(C)(C)CC2=O > 20.6 µM, CCOc1ccc(C2C(C(=O)c3ccc(C)o3)=C(O)C(=O)N2CCCN(CC)CC)cc1 (stereo not drawn) > 20.6 µM, O/N=C(\c1ccc2c(c1)OCCO2)C1CCCCC1 > 20.6 µM, CCOC(=O)c1[nH]c2ccc(Br)cc2c1NC(=O)CCN1CCN(C(=O)OCC)CC1 > 20.6 µM, O=C1OC(Nc2ccc(Br)cn2)c2ccccc21 (stereo not drawn) > 20.6 µM, CCOC(=O)C1(c2nc(N)cs2)COC(=O)C1 (stereo not drawn) > 20.6 µM, Cc1cc2c(c(=O)o1)C(Cc1ccccc1)C(C#N)=C(N)O2 (stereo not drawn) > 20.6 µM, O=C(c1ccccc1)c1cc(-c2ccccc2)on1 > 20.6 µM, CCCSc1nc(C)c(CC(=O)OCC)c(=O)[nH]1 > 20.6 µM, Nn1c(SCC(=O)Nc2ccc3c(c2)OCCO3)nnc1C(F)(F)F > 20.6 µM, CCOC(=O)c1c(N)sc2c1CCC1C(=O)N(C3CCCCC3)C(=O)C21 (stereo not drawn) > 20.6 µM, O=C(NCc1cccnc1)NC(C(F)(F)F)C(F)(F)F > 20.6 µM, COC(=O)c1[nH]c(C)c(/C(O)=C2\C(=O)C(=O)N(CCN3CCOCC3)C2c2cccnc2)c1C (stereo not drawn) > 20.6 µM, Cc1[nH]nc2c1C(CCc1ccccc1)C(C#N)=C(N)O2 (stereo not drawn) > 20.6 µM, COc1ccc(-c2onc(C)c2-c2ccccc2)c(O)c1 > 20.6 µM, CCOC(=O)C1=C(C(C)=O)C(c2cccnc2)C(C#N)=C(N)O1 (stereo not drawn) > 20.6 µM, CCOC(=O)NC(O)C(=O)c1cccs1 (stereo not drawn) > 20.6 µM, CCOc1nc(-c2ccncc2)nc2ccccc12 > 20.6 µM, CCC(C)Nc1nc(OC)nc(N(C)C#N)n1 (stereo not drawn) > 20.6 µM, CC(=O)Nc1ccc(NCC(O)COc2ccccc2)cc1 (stereo not drawn) > 20.6 µM, COC(=O)CSc1nc(N)c2c3c(sc2n1)CCCC3 > 20.6 µM, COCCCn1c2nc3ccccc3nc2c2c(=O)n(CC3CCCO3)cnc21 (stereo not drawn) > 20.6 µM, CN(C)CCNC(=O)C12CC3(C)CC(C)(CC(C)(C3)C1)C2 > 20.6 µM, COc1ccc(/C(O)=C2/C(=O)C(=O)N(CCN(C)C)C2c2ccccn2)cc1OC (stereo not drawn) > 20.6 µM, C[n+]1cccc(CNC(=O)/C=N/O)c1 > 20.6 µM, O=C(CN1C(=O)c2ccccc2C1=O)NCc1ccncc1 > 20.6 µM, O=C1NC(c2cccs2)Nc2ccccc21 (stereo not drawn) > 20.6 µM, O=S(=O)(O)c1nc2ccccc2n1Cc1ccc(Cl)cc1Cl > 20.6 µM, COc1cccc(NC(=O)c2cc(C(=O)Nc3cccc(OC)c3)n(C)n2)c1 > 20.6 µM, CCOC(=O)c1[nH]c2ccccc2c1NC(=O)CN(C)C > 20.6 µM, Cc1nn(C)cc1CNC(=O)c1ccc(Br)o1 > 20.6 µM, CCOC(=O)c1c(C(C#N)C#N)cc(C)nc1C > 20.6 µM, CC1(C)CC(=O)C2=C(C1)N(CC1CCCO1)C(=O)C2(O)C(F)(F)F (stereo not drawn) > 20.6 µM, CCCCOc1ccc(C2CC(=O)N(C)C2=O)cc1 (stereo not drawn) > 20.6 µM, Cc1ccc(S(=O)(=O)N(CC(O)CN2CCOCC2)c2cc(Cl)ccc2Cl)cc1 (stereo not drawn) > 20.6 µM, c1ccc2c(c1)nc(CN1CCOCC1)n1c3ccccc3nc21 > 20.6 µM
